For 1 molecule, outcome and AC50 results are on record in PubChem BioAssay (EPA / NIEHS).

Assay [1] in a line: CCTE_Shafer_MEA_dev_mutual_information_norm: CCTE's Neural Network Formation Assay for Mutual Information Normalization, Shafer Lab (AID 2284091). Summed up:
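Shared information across electrodes, tracked on days 5, 7, 9 and 12 of network development and collapsed as trapezoidal area under the curve. Rat cortical cultures were treated continuously from plating, with treatment renewed at feeds on DIV 5 and 9; DMSO baseline, negative-direction fit.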

The nature of assay [2]: CCTE_Shafer_MEA_dev_correlation_coefficient_mean: CCTE's Neural Network Formation Assay for Mean Correlation Coefficient, Shafer Lab (AID 2284093).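 Further: well mean pairwise spike train correlation integrated as AUC over recording days 5 to 12; potency fitted for loss of correlation relative to DMSO vehicle wells.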 Summed up:
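Spontaneous activity recorded on days 5, 7, 9 and 12 post-plating; pairwise spike correlations are averaged across active electrodes and collapsed to an area-under-curve. Rat cortical cultures are dosed from plating through 12 days, with compound renewed at media changes.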

Assay [3] can be described thus: UKN4_HCS_LUHMES_neurite_outgrowth: University of Konstanz (UKN) Leist Lab Neurite Outgrowth Assay in human LUHMES cells (UKN4) (AID 2284206). The note with it: actives raise or lower the signal. The method, boiled down: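 After 24 h compound treatment beginning shortly after replating of 2-day-differentiated LUHMES cells, calcein-AM and H-33342 live staining allowed high-content imaging of neurite area and viability. Fitted bidirectionally against DMSO.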

Assay [4] in a line: IUF_NPC1b_proliferation_BrdU_72hr: Leibniz Research Institute for Environmental Medicine (IUF) 72-hour Neural Progenitor Cell Bromodeoxyuridine (BrdU) Proliferation Assay (NPC1b) (AID 2284207). Summed up:
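Human fetal cortex-derived (GW 16-19) neural progenitor spheres, 0.25-0.35 mm, one per well in EGF/FGF proliferation medium, exposed to compound for 72 h at 37C, pH 7.2-7.6. BrdU incorporation over the final 16 h read by luminescence ELISA, relative to DMSO.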

Assay [5] is described as follows: IUF_NPC1a_proliferation_area_72hr: Leibniz Research Institute for Environmental Medicine (IUF) 72-hour Neural Progenitor Cell Proliferation Area Assay (NPC1a) (AID 2284208). Summed up: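 Spheres of 0.3 mm are plated singly in growth-factor medium and exposed from day 0. After three days at 37C and 5% CO2, sphere area is measured by phase contrast imaging, with activity referenced to DMSO.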

Assay [6] is described as follows: IUF_NPC1_viability_72hr: Viability Assessment at 72 hours in the Leibniz Research Institute for Environmental Medicine (IUF) Neural Progenitor Cell Proliferation Assay (NPC1) (AID 2284209). The method, boiled down:
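Viability was measured by resazurin-to-resorufin fluorescence (alamar blue) after 72 h of continuous exposure without compound renewal. Each well held one hNPC sphere (gestational week 16-19 fetal cortex, 0.25-0.35 mm) cultured in EGF/FGF proliferation medium at 37C and pH 7.2-7.6.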

A short description of assay [7]: CCTE_Mundy_HCI_Cortical_Synap_Neur_Matur_NeuriteSpotCountPerNeuriteLength: CCTE's Synaptogenesis and Neurite Maturation Assay in rat cortical cells for Neurite Spot Count per Neurite Length, Mundy Lab (AID 2284210). Summed up: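 Synaptophysin spots per unit neurite length, measured by automated imaging of MAP2/synaptophysin/Hoechst-stained neurons. Cultures from rat cortex received chemical at DIV 7 with media change through DIV 12; glial growth arrested by AraC at DIV 5; DMSO baseline.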

Assay [8] is described as follows: CCTE_Mundy_HCI_Cortical_Synap_Neur_Matur_BPCount: CCTE's Synaptogenesis and Neurite Maturation Assay in rat cortical cells for Branch Point Count, Mundy Lab (AID 2284211). Summed up:
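HCI read-out of branch points from MAP2/synaptophysin/Hoechst immunofluorescence; rat cortical cultures, AraC DIV 5, dosing DIV 7, fixed DIV 12; fit in positive direction vs DMSO baseline.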

A short description of assay [9]: CCTE_Mundy_HCI_Cortical_NOG_NeuriteCount: CCTE's Neurite Outgrowth Assay in rat cortical cells for Neurite Count, Mundy Lab (AID 2284212).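 Further: cells fixed about two days after chemical exposure began.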 Summed up: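 Rat cortical primary cells; compound added 2 h post-plating, 1/10 dilution of working solution. Anti-betaIII-tubulin/AF488 ICC; ArrayScan neurite count vs DMSO.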
Assay [10] in a line: CCTE_Mundy_HCI_Cortical_Synap_Neur_Matur_NeuriteLength: CCTE's Synaptogenesis and Neurite Maturation Assay in rat cortical cells for Neurite Length, Mundy Lab (AID 2284214). Summed up: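 Neurite length quantified by automated high-content imaging of MAP2, synaptophysin and Hoechst staining. Rat cortical cells received chemical from DIV 7 to DIV 12 […], glial growth arrested by AraC at DIV 5; DMSO baseline.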

Assay [11] can be described thus: CCTE_Mundy_HCI_Cortical_Synap_Neur_Matur_NeuriteSpotCountPerNeuron: CCTE's Synaptogenesis and Neurite Maturation Assay in rat cortical cells for Neurite Spot Count per Neuron Count, Mundy Lab (AID 2284215). Summed up: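 Rat cortical primary cultures; AraC DIV 5 to arrest glia; dosing + media change DIV 7; fixed DIV 12. Anti-MAP2/anti-synaptophysin, Hoechst nuclei; HCI puncta count per neuron, positive fitting direction vs DMSO.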

A short description of assay [12]: CCTE_Mundy_HCI_Cortical_Synap_Neur_Matur_SynapseCount: CCTE's Synaptogenesis and Neurite Maturation Assay in rat cortical cells for Synapse Count, Mundy Lab (AID 2284218). The method, boiled down: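 High-content imaging of synaptophysin puncta per MAP2-positive neuron (Hoechst nuclei) in rat cortical cells exposed DIV 7–12 after glial arrest with AraC at DIV 5; decrease relative to DMSO scored.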

The nature of assay [13]: CCTE_Mundy_HCI_Cortical_Synap_Neur_Matur_CellBodySpotCount: CCTE's Synaptogenesis and Neurite Maturation Assay in rat cortical cells for Cell Body Spot Count, Mundy Lab (AID 2284223). The method, boiled down: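 Rat cortical neurons; AraC @ DIV 5; dose + media change DIV 7; fix DIV 12; anti-MAP2/anti-synaptophysin IF, Hoechst; HCI count of soma synaptophysin puncta/neuron; DMSO = negative control.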

Assay [14] is described as follows: CCTE_Mundy_HCI_hNP1_Pro_ResponderAvgInten: CCTE's Proliferation Assay in human neuroprogenitor cells, Mundy Lab (AID 2284224; active means hit-call score of the fitted dose curve at least 0.9, where 1 is the maximum). Summed up: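 Proliferation was scored as BrdU labelling intensity in human neural progenitors derived from WA09 embryonic cells, measured 26.25 hours after chemical dosing. Activity was fitted relative to DMSO.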
A short description of assay [15]: UKN4_HCS_LUHMES_cell_viability: Viability Assessment in the University of Konstanz (UKN) Leist Lab Neurite Outgrowth Assay in human LUHMES cells (UKN4) (AID 2284232). The method, boiled down:
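Viability was read by high-content imaging of calcein-AM/H-33342-stained cells after 24 h toxicant exposure, staining included. Cells: human LUHMES on day 2 of dopaminergic differentiation, dosed shortly after attachment; DMSO baseline, bidirectional curve fitting.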

Assay [16] is described as follows: CCTE_Mundy_HCI_Cortical_NOG_NeuronCount: CCTE's Neurite Outgrowth Assay in rat cortical cells for Neuron Count, Mundy Lab (AID 2284236; active means hit-call score of the fitted dose curve at least 0.9, where 1 is the maximum;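 further: neurons counted by imaging betaIII-tubulin and Hoechst stained cortical cells; cells exposed to compound for about 48 hours before fixation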). Summed up: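 Read-out: neuron number by high-content imaging of betaIII-tubulin (Alexa Fluor-488) and Hoechst-labelled rat primary cortical cells.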
Assay [17] is described as follows: CCTE_Mundy_HCI_Cortical_NOG_BPCount: CCTE's Neurite Outgrowth Assay in rat cortical cells for Branch Point Count, Mundy Lab (AID 2284237).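 Further: branch points counted about two days after chemical exposure.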 The method, boiled down:
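Measured 50.33 h after dosing, this morphology endpoint uses rat primary cortical cultures labelled for betaIII-tubulin. Branch points are quantified by high-content imaging, with DMSO as negative control and baseline.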

Results filed as inconclusive are left out. Calls of active or inactive are those of the source. How the source made its calls, unless noted: active means hit-call score of the fitted dose curve at least 0.9, where 1 is the maximum; inactive means score below 0.9.

The AC50 is the concentration giving half of the maximal activity seen. In the case of `O=C1CC2(CCCC2)CC(=O)N1CCCCN1CCN(c2ncccn2)CC1`, the molecule was classed as inactive in assay [1], in assay [4], in assay [5], in assay [6], in assay [7] and in assay [8]. Further, the result in assay [10], in assay [11], in assay [12], in [13], in assay [14] and in [15] was inactive. Moreover, the molecule was classed as inactive in assay [16]. Besides, the AC50 in assay [2] was 25 µM (active); in [3], 15.3 µM (active); in assay [9], 11.9 µM (active); in [17], 9.79 µM (active).
